Values joined by “and” are separate entries in the source; they are usually repeats but may differ in a detail not shown here. Equal entries are not always repeated. Among all 340,000 compounds or so, about 3,300 (0.97%) were called active.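 How the source made its calls: active means inhibition above the mean over all tested compounds plus 3 SD (cut at about 30% in these data); inactive means the rest.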 Only a selection was taken, and actives are over-represented in it overall.
These compounds were tested against Platelet-activating factor acetylhydrolase 2, cytoplasmic (Homo sapiens) (UniProt Q99487) (assay: inhibition of cytoplasmic PAF acetylhydrolase 2 – biochemical, fluorescence polarization, human, primary screen (AID 492956;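 further: inhibitors block probe labeling of enzyme so polarization drops; 0% = enzyme with DMSO and 100% = wells lacking PAFAH2 protein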)). Settings: recombinant PAFAH2, FP-rhodamine activity probe, at 3.39 µM, stronger effect = higher value.

inhibition, active:
O=C(/C=C/c1cccs1)c1cc(Cl)ccc1OC(=O)N1CCOCC1 72.8%, O=C(COC(=O)c1ccc2c(c1)OCCO2)NCc1ccccc1 51.5%, COc1cccc(NC(=O)COC(=O)/C=C/c2ccco2)c1 71.4%, Cc1ccc(NC(=O)Cc2nc(COC(=O)C(C)NS(=O)(=O)c3ccc(C)cc3)cs2)cc1 (stereo not drawn) 67.5%, O=C(Nc1cc(S(=O)(=O)Nc2ccc(Cl)cc2)ccc1O)c1ccc(F)cc1F 61.9%, COc1cccc2c1C(=O)c1c(O)c3c(c(O)c1C2=O)CC(O)(C(C)=NNC(=O)c1ccc(Cl)c(Cl)c1)CC3OC1CC(N)C(O)C(C)O1 (stereo not drawn) 49.5%, O=C(Nc1nnc(SCc2ccccc2Cl)s1)c1cccc([N+](=O)[O-])c1 32.2%, CC1=NN(c2ccc(Cl)c(C(=O)O)c2)C(=O)/C1=C/c1ccc(-c2ccccc2[N+](=O)[O-])o1 36.5%, CCc1ccc(C(=O)OCC(=O)Nc2cccc(S(=O)(=O)NC3=NCCCCC3)c2)cc1 52.3%, O=C(Nc1nnc(SCc2c(Cl)cccc2Cl)s1)C1CCCO1 (stereo not drawn) 35.8%, O=[N+]([O-])c1ccc(C=Nc2ccc(Cl)cc2Cl)s1 63.8%

inhibition, inactive:
O=C(CN1C(=O)NC2(CCOc3ccccc32)C1=O)NCc1ccc(F)cc1 (stereo not drawn) -2.58%, NC(=O)C1CCN(Cc2nc3c(Br)cc(Br)cc3c(=O)[nH]2)CC1 -2.66%, CNC(=O)c1sc(NCc2ccccc2OC)nc1C -0.38%, Cc1nnsc1C(=O)NCc1c(F)cccc1Cl 2.19%, O=C1COc2ccc(C(=O)COC(=O)CCOc3ccccc3)cc2N1 0.36%, CN(CC(=O)Nc1cccc(F)c1)C(=O)CC1CCCC1 0.25%, CCC(=O)N(Cc1ccccc1)c1ccccn1 -1.23%, O=S(=O)(c1ccc(Cl)cc1)c1nc(-c2ccco2)oc1N1CCCCC1 -0.15%, CCCCCNC(=O)C1c2ccccc2Oc2ccccc21 -0.79%, Cc1cnc(NC(=O)C2CCCC2)s1 1.44%, NS(=O)(=O)c1ccc(NS(=O)(=O)/C=C/c2ccccc2)cc1 4.92%, COc1ccc(C(C)C)cc1S(=O)(=O)Nc1ncn[nH]1 -3.51%, Cc1csc(NC(=O)CSc2ccc(-c3ccc(F)cc3)nn2)n1 1.11%, Cc1ccc(/C=C/C(=O)O)cc1S(=O)(=O)N1CCC(Cc2ccccc2)CC1 2.39%, CSc1ccc(S(=O)(=O)N2CCC(C(=O)NCc3ccncc3)CC2)cc1 0.67%, CN(C)S(=O)(=O)c1cccc(NC(=O)COc2ccc3ccccc3c2)c1 -8.6%, COc1ccc(C(C(=O)NCc2ccccc2)N(Cc2cccs2)C(=O)c2cnccn2)cc1 (stereo not drawn) 2.03%, COC(=O)C1=C(C(=O)OC)C(c2cc([N+](=O)[O-])ccc2O)c2sc(=O)[nH]c2S1 (stereo not drawn) 11.7%, CN(C(=O)c1c(Cl)cnn1C)C12CC3CC(CC(C3)C1)C2 1.24%, O=C(COc1ccc(S(=O)(=O)N2CCCCC2)cc1)NCc1ccccn1 9.09%, COc1ccc(C2=NN(c3ccccc3)C(c3cccs3)C2)cc1 (stereo not drawn) 6.25%, Cc1cc(-n2cnc(-c3cn(C)nc3C)n2)no1 2.99%, C=CCn1c(=S)[nH]c2nc3c(cc2c1=O)COC(C)(C)C3 6.59%, O=C(c1ccc(=O)[nH]c1)N(Cc1ccco1)C1(C(=O)NC2CCCCC2)CCCCC1 -0.52%, COc1ccc(NS(=O)(=O)c2ccc(C)c(C(=O)NCC(c3cccs3)N3CCOCC3)c2)cc1 (stereo not drawn) 7.05%, N#CCC(=O)Nc1ccc(C(=O)OCC(=O)Nc2sc3c(c2C#N)CCCC3)cc1 -11.9%, CCCc1cc(=O)[nH]c(SCc2ccc(C#N)cc2)n1 -7.81%, CC(C)(C)NC(=O)CSc1nnc(NC(=O)CCc2ccccc2)s1 0.99%, Cc1ccc(S(=O)(=O)N(C)C)cc1NC(=O)/C=C/c1cccs1 5.59%, O=C(O)Cc1csc(NC(=O)CSc2nnnn2-c2ccc(O)cc2)n1 1.29%, COc1cc(OC)c2c(-c3cccc(-c4cccc(N)c4)c3)cc(=O)oc2c1 4.97%, O=CN1CCN(C(=O)c2ccc(Br)o2)CC1 0.55%, NC(=O)COc1ccccc1C(=O)NC12CC3CC(CC(C3)C1)C2 6.96%, CC1CN(C(=O)c2ccc([N+](=O)[O-])s2)CC(C)O1 (stereo not drawn) 5.08%, CCCCCN(C(=O)CCC(=O)OCCOc1ccc(OC)cc1)c1c(N)n(CCCC)c(=O)[nH]c1=O 0.6%, O=C(NCc1ccccc1Cl)C1CCCO1 (stereo not drawn) 6.52%, NC(=O)C1CCN(C(=O)c2ccc3c(=O)n(Cc4cccc(Br)c4)c(=S)[nH]c3c2)CC1 1.48%, Cc1cc(C)c2oc(C(=O)Nc3ccc(S(=O)(=O)Nc4nccc(C)n4)cc3)cc(=O)c2c1 -3.63%, COC(=O)CCSc1nccn1Cc1ccccc1 3.07%, O=C(COC(=O)/C=C/c1cccc(Cl)c1)NCCc1ccccc1 20.5%, O=C(O)Cc1csc(-c2cccc(Oc3ccccc3)c2)n1 3.06% and 0.17%, COc1ccc(NC(=O)ON=C2c3ccccc3-c3ccccc32)cc1 -4.24%, COc1ccc(N(C(=O)c2cccnc2)S(=O)(=O)c2ccc(OC)c(OC)c2)cc1 -3.27%, CC(C)(C)NC(=O)c1cccc(NC(=O)Cc2ccc(Br)cc2)c1 -0.14%, Cc1cccc(NC(=O)/C=C/c2ccc3c(c2)OCO3)n1 0.78%, COc1ccccc1C(=O)OCC(=O)Nc1cccc(S(=O)(=O)NC2=NCCCCC2)c1 12.3%, Cc1cc(C)n(CC(C)NCc2c(C(=O)N3CCOCC3)nc3c(C)cccn23)n1 (stereo not drawn) -0.83%

Reference: PubChem BioAssay AID492956 (The Scripps Research Institute Molecular Screening Center, 2010)
